# Results published in PubChem BioAssay (Tox21).
# Calls of active or inactive are those of the source. Calls come from the whole dose curve; as a rule, active = well fitted curve in the direction sought with a large enough effect in the repeat runs; inconclusive = weak or mixed curves; inactive = flat fitted curve, though single readings scatter.
# Assay: qHTS assay to test for compound auto fluorescence at 535 nm (green) in HepG2 cell free culture (AID 720686)
# Conditions: Cell-free medium, green autofluorescence 485/535 nm; series mostly up to 91.3 µM; fluorescence, % of fluorescein control: at the top concentration
# Excerpt: U.S. Tox21 Program National Center for Advancing Translational Sciences [NCATS] NIH Chemical Genomics Center [NCGC] U.S. Environmental Protection Agency [EPA] National Institutes of Environmental Health Sciences [NIEHS] National Toxicology Program [NTP] U.S. Food and Drug Administration [FDA] Tox21 Assay Overview: Compound auto fluorescence often interferes with screening of the compound library against various biological targets and signaling pathways. Some of these compounds may have fluorophoric properties. Such properties may interfere with the assay outputs resulting in false positives and/or negatives. To decrease such complications and ensure the compound activities are relevant in terms of biological response, the Tox21 10K compound library was screened for auto fluorescence. From the fluorophores used as reporter signals in our screening assays, the auto fluorescence equivalencies of compounds against three fluorophores have been evaluated: Triamterene, Fluorescein and Rose Bengal sodium for blue, green and red fluorescence, respectively. The fluorescence intensities were measured using Excitation/Emission wavelengths at 405/460nm, 485/535nm and 540/590nm for blue, green and red labels, respectively. This assay includes the green fluorescence data.
# Tox21 Assay Protocol Summary: 5 uL of culture medium (MEM containing 10% FBS) per well was dispensed into black wall/clear bottom 1536-well plates using a Multidrop Combi Dispenser (ThermoFisher Scientific, Waltham, MA). After 23 nL compound or DMSO vehicle was transferred into assay plate by a pintool work station (Kalypsys, San Diego, CA), fluorescence intensities in the assay plates were measured by an Envision (PerkinElmer, Shelton, CT) plate reader using three labels for measuring blue, green and red fluorescence at […] 460, 535 and 590nm respectively.
# % is set by controls: 0 for no effect and ±100 for the full control effect.
row,Structure (SMILES),"fluorescence, % of fluorescein control"
1,CCCCNCC,-0.0448% (inactive)
2,CCCCCCC(=O)c1ccccc1,-0.0051% (inactive)
3,CCCCCC(CC)OC(=O)CCCOc1ccc(Cl)cc1Cl (stereo not given),-0.0939% (inactive)
4,Cc1ccccc1C#N,0.0625% (inactive)
5,CC(=O)SC[C@@H](C)C(=O)N1CCC[C@H]1C(=O)N[C@@H](Cc1ccccc1)C(=O)O,-0.107% [at 46 µM] (inactive)
6,CCCC[O][Al]([O]CCCC)[O]CCCC,0.0519% (inactive)
7,N#Cc1ccccc1C#N,0.0331% (inactive)
8,CCC(C)SSC(C)CC (stereo not given),0.0619% (inactive)
9,CCCCCCCCCCCCCCCC/C=C/C1CC(=O)OC1=O (stereo not given),0.0041% [at 46 µM] (inactive)
10,CCCC(=O)C(CC)Sc1ccoc1C (stereo not given),-0.0075% (inactive)
11,CC(CN1CC(=O)NC(=O)C1)N1CC(=O)NC(=O)C1 (stereo not given),0.0119% (inactive)
12,C=CCCCCCCCCOC(C)=O,-0.0009% (inactive)
13,CC(C)C(C)C,-0.0659% (inactive)
14,CCOC(=O)CC,0.0072% (inactive)
15,COc1ccc(Cl)cc1C,-0.0079% [at 95.7 µM] (inactive)
16,CC(C)(C)OC=O,0.0336% [at 95.7 µM] (inactive)
17,C=C(C)C(=O)OCCCC,-0.0891% [at 95.7 µM] (inactive)
18,CCOc1ccccc1OCCN[C@H](C)Cc1ccc(OC)c(S(N)(=O)=O)c1,0.0519% [at 46 µM] (inactive)
19,C[n+]1ccccc1/C=N/O,0.0162% [at 18.6 µM] (inactive)
20,CCCc1ccc(O)c(OC)c1,0.036% (inactive)

row,Structure (SMILES),"fluorescence, % of fluorescein control"
1,C[C@H]1COc2c(C3(N)CC3)c(F)cc3c(=O)c(C(=O)O)cn1c23,0.107% [at 46 µM] (inactive)
2,CCc1ccc(CC)cc1,0.0777% (inactive)
3,c1coc(Cn2cccc2)c1,0.119% (inactive)
4,CNC(C)=O,0.0717% (inactive)
5,CCCC(=O)OC,-0.06% (inactive)
6,N=C(N)N1CCc2ccccc2C1,-0.126% [at 46 µM] (inactive)
7,NC(=O)CC[C@@H](N)C(=O)O,0.0124% [at 46 µM] (inactive)
8,Cc1cccc(N)n1,-0.0252% [at 95.7 µM] (inactive)
9,Clc1cc(Cl)c(Cl)c(Cl)c1Cl,-0.0132% (inactive)
10,Cc1cc(C)c(N)c(Cl)c1,0.0426% (inactive)
11,Nc1ccc(C(=O)NCC(=O)O)cc1,0.0021% [at 18.6 µM] (inactive)
12,O=C(O)COc1ccc2ccccc2c1,-0.0449% (inactive)
13,Cc1ccc2cccnc2c1,0.0627% (inactive)
14,Cc1ccc(N)nc1,0.0102% (inactive)
15,CC(C)(C)C(=O)CC(=O)C(C)(C)C,-0.0966% [at 95.7 µM] (inactive)
16,CN1CCN(C(=O)C2CCCCC2)CC1,0.0259% [at 46 µM] (inactive)
17,Cc1ccc(NC(N)=O)cc1,-0.109% (inactive)
18,Cc1ccccc1OCC(=O)O,0.0214% (inactive)
19,CCCC(=O)CC,-0.126% [at 95.7 µM] (inactive)
20,C=COCCCCO,-0.0876% (inactive)
